RXFP1 antagonist: RXFP1 (human) relaxin receptor antagonism | Q9HBX9 | HEK293-RXFP1, relaxin-stimulated cAMP HTRF, 30 min; stronger effect = lower value | activity change, negative = inhibition, % at 57.5 µM | 0.59% of 350,000 active | AID 1259400;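 active means activity change of -60% or lower, but not beyond a set lower limit; inconclusive means change between -60% and -40%, or beyond the set limit; inactive means change above -40%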; further: on the % scale 0 is the no-effect control and ±100 the full control effect
Target sequence (Q9HBX9 whole entry, looked up): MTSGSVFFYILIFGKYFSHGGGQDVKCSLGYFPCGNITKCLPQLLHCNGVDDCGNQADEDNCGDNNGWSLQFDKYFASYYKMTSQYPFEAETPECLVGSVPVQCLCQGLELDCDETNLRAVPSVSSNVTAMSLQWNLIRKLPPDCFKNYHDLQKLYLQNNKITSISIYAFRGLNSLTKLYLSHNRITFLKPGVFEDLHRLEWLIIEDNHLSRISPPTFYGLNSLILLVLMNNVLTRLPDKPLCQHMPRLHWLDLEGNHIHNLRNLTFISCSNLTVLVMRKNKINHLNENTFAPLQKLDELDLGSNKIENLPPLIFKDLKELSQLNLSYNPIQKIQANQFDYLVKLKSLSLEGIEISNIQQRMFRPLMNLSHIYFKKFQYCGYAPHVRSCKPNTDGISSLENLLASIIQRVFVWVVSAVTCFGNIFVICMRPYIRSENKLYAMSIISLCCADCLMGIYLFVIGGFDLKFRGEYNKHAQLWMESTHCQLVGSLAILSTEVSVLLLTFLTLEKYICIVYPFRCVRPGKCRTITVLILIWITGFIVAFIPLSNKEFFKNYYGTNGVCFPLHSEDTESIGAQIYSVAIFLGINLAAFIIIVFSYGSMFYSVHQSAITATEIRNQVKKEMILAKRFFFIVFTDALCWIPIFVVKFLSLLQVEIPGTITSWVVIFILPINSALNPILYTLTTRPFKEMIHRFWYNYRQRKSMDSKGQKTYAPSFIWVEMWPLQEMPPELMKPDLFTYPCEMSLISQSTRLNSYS
gsp antagonist: gsp mutant antagonism. gsp-mutant cells, cAMP HTRF, 30 min. Potency, µM (highest dose often 76.9 µM), without a hit: top-dose activity change, negative = inhibition, actives largely listed as inhibitors. 0.4% of 340,000 active; calls by dose curve; cell line not stated here;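 further: intracellular cAMP measured with PDE inhibitor Ro 20-1724 present during compound exposure; potency means the concentration at half of the fitted maximal effect; on the % scale 0 is the no-effect control and ±100 the full control effect; nearly all actives have a fitted effect of over 65% in size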
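HTRF cAMP read-out (cAMP-d2 plus anti-cAMP antibody-K in lysis buffer, 30 min RT). Before lysis, cells are exposed to compounds with […] for 30 min at 37C in DPBS containing Ca/Mg, BSA and Tween 20.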
RXFP1 agonist: activates the human relaxin receptor RXFP1. AID 2676. 0.3% of 370,000 active. Potency, µM (highest dose often 57.5 µM), for inactives: at the top dose activation, usual class: activators. Q9HBX9. HEK293T-RXFP1 cAMP TR-FRET, 30 min; response scale: percent of porcine relaxin response, buffer zero; active means well fitted activation curve with a large enough effect; inconclusive means small, poorly fitted or top-dose-only effect; further: potency means the concentration at half of the fitted maximal effect; on the % scale 0 is the no-effect control and ±100 the full control effect; nearly all actives have a fitted effect of over 60% in size
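Agonist response is measured as cAMP accumulation in an RXFP1-transfected HEK293T line under PDE4 inhibition. Values are scaled between buffer-only and 29 nM porcine relaxin, and EC50s come from standard Hill equation fits.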
gsp agonist: agonists of gsp mutant (McCune-Albright syndrome); gsp mutant cells, cAMP HTRF, 30 min; Potency, µM (doses to about 76.9 µM), inactives show top-dose activation (cAMP increase), usual class: activators; 0.13% of 340,000 active; AID 624287; active means well fitted activation curve with a large enough effect; inconclusive means small, poorly fitted or top-dose-only effect, or another doubt; inactive means no such curve, though single readings can be large or run the other way; cell line not stated here;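 further: phosphodiesterase inhibitor Ro 20-1724 added with compounds to block cAMP breakdown; potency means the concentration at half of the fitted maximal effect; nearly all actives have a fitted effect of over 60% in size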
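Cells in DMEM/10% FBS with G418 were pretreated with compounds in DMSO plus […] (300 uM stock) for 30 min at 37C. cAMP was measured by HTRF (cAMP-d2 plus anti-cAMP antibody-K) after 30 min at room temperature.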
* = called active by the depositor; ? = inconclusive; nt = no result given; [ ] = another dose, or the depositor's remark. Most compounds without a hit are left out; they make up all but 0.9% or so of the library.

SMILES	RXFP1 antagonist	gsp antagonist	RXFP1 agonist	gsp agonist
C[C@@]12C(=O)N(c3ccc(C(F)(F)F)cc3)C(=O)N1[C@@H]1c3ccccc3OC[C@@H]1[C@H]2c1ccccc1	nt	32µM*	0%	nt
CCN(CC)c1ccc(/C=C2\SC(=O)N(C(C)C)C2=O)o1	-83*	0%	-1%	-2%[15.4 µM]
Cc1cccc(C(=O)Nc2nc(-c3ccc(Br)cc3)ns2)c1	0	nt	26%	nt
O=C(Nc1ccc(Cl)cc1)Nc1cccc2nsnc12	-35	40µM*	4%	5%
CCOc1cc(CNCCO)cc(Br)c1OCc1ccc(Cl)cc1Cl	-92*	6%	2%	18%
O=C(CSc1n[nH]c(=O)n1C1CC1)Nc1cc(Cl)ccc1Oc1ccccc1	-6	35µM*	0%	-3%
Cc1ccc(C)c(N(C)S(=O)(=O)c2ccc3[nH]cc(C(=O)NC4CCCC4)c(=O)c3c2)c1	?	nt	1%	nt
Cc1ccccc1CNC(=O)Cn1c(=O)c2cccn2c2cccnc21	-1	nt	3%	nt
O=C(CO)[C@@H](O)[C@H](O)[C@@H](O)CO	-3	nt	nt	nt
COc1ccc(NC(=O)CCn2c(=S)[nH]c3ccccc3c2=O)cc1OC	-74*	21%	16%	?
N#C/C(=C\c1cccs1)C(=O)c1ccccc1Cl	-61*	-1%	0%	-3%
CCOC(=O)N1CCN(CC(=O)Nc2ccc([N+](=O)[O-])cc2C(=O)Nc2ccccc2F)CC1	2	28µM*	-2%	10%
Clc1ccc2[nH]c3c(N4CCC5(CC4)OCCO5)ncnc3c2c1	-11	35µM*	4%	9%
CCc1ccccc1Nc1nn2c(=O)c3ccc(C(=O)NCCC4=CCCCC4)cc3nc2s1	nt	nt	25%	nt
COc1ccc(C2C(C(=O)c3ccco3)=C(O)C(=O)N2c2nnc(C)s2)cc1 (stereo unspecified)	4	-10%	?	42%[15.4 µM]
CCOc1ccc(/C=C2\SC(=S)NC2=O)cc1OC	-73*	?	1%	-26%
CC(C)(C)C(=O)N1N=C(c2ccc(NS(C)(=O)=O)cc2)CC1c1cccs1 (stereo unspecified)	?	11µM*	0%	0%[15.4 µM]
CN(C)CCOC(c1ccccc1)c1ccc(Br)cc1 (stereo unspecified)	-31	nt	nt	nt
Cc1cccc(N2CCN(c3ncnc4c3nc3n4CCCCC3)CC2C)c1 (stereo unspecified)	-70*	nt	4%	nt
Cc1ccc(S(=O)(=O)N(C)c2ccc(C(=O)Nc3cccc(C)n3)cc2)cc1	-35	35µM*	0%	9%[15.4 µM]
O=C(Nc1sc2c(c1C(=O)NCC1CCCO1)CCC2)c1cc(=O)c2ccccc2o1 (stereo unspecified)	-11	nt	0%	nt
CCN1C(=O)/C(=C\C(=O)c2cccs2)c2cc(Br)ccc21	-66*	-4%	2%	-20%
Cc1cc(-c2ccc(S(=O)(=O)NCc3ccc(Cl)cc3)cc2)on1	0	nt	nt	8%
O=C(NCC(c1ccco1)N1CCc2ccccc21)C(=O)Nc1ccccc1F (stereo unspecified)	-25	1%	3%	-55%
O=C(Cn1ncc2c3ccccc3n(Cc3ccc(Cl)cc3)c2c1=O)NCc1cccs1	4	nt	-2%	nt
SMILES	RXFP1 antagonist	gsp antagonist	RXFP1 agonist	gsp agonist
Cc1ccc2nc(CN3CCN(S(=O)(=O)c4ccc(C(C)C)cc4)CC3)oc2c1	-21	nt	-1%	nt
Nc1nc(Sc2ccc([N+](=O)[O-])c3nonc23)c2[nH]cnc2n1	13	-17%	nt	13µM*
CCOc1ccc(/C=N/NC(=O)c2cc3ccccc3cc2OC)cc1	0	28µM*	5%	-12%
CN(C(=O)CSc1nncn2c1cc1occc12)c1ccccc1	-3	nt	6%	nt
CC(=O)c1cc(-c2ccccc2)n(CC(=O)Nc2ccc(C)cc2C)c1C	7	nt	-1%	nt
Cc1ccc(N2CCN(C(=O)c3cnc(N4CCCCC4)c4ccccc34)CC2)c(C)c1	-70*	nt	2%	nt
CCC(Sc1nc2cc3c(cc2c(=O)n1CCCCCC(=O)NCc1ccc2c(c1)OCO2)OCO3)C(=O)NCCCOC (stereo unspecified)	-113*	nt	0%	nt
COc1ccccc1N1CCN(CC(O)COc2ccc(C)cc2C(C)(C)C)CC1 (stereo unspecified)	-83*	nt	6%	nt
Cc1ccc2[nH]cc(C(c3ccccc3)c3cccs3)c2c1 (stereo unspecified)	-72*	nt	6%	nt
COc1ccc2[nH]cc(CCNS(=O)(=O)c3ccc(C)cc3)c2c1	14	-10%	6%	3%
Cc1ccc(Cl)cc1N1CCN(C(=O)c2cnc(N3CCOCC3)c3ccccc23)CC1	-82*	nt	-1%	nt
N#CCCn1nc(-c2ccccc2)cc1Nc1ccccc1NC(=O)C(F)(F)F	nt	-9%	0%	10%
CCc1oc2ccccc2c1C(=O)c1cc(I)c(O)c(I)c1	-16	nt	nt	nt
CCOC(=O)c1ccc(NC(=O)c2sc3nc(N4CCOCC4)c4c(c3c2N)CCCC4)cc1	28	-2%	9%	18µM*
Cc1ccc(Nc2c(-c3ccc(N4CCOCC4)cc3)nc3c(C)cccn23)cc1	-5	nt	4%	nt
O=C1c2ccccc2NC(c2ccc(Br)s2)N1O (stereo unspecified)	-1	-2%	nt	16µM*
Cc1nc(SC(C)C(=O)NCC2CCCO2)c2cc(-c3ccccc3)sc2n1 (stereo unspecified)	-69*	-30%	1%	-5%[15.4 µM]
CC(C)(C)c1csc(NNC(=O)c2ccc(Br)cc2)n1	-61*	-14%	1%	8%[15.4 µM]
COc1ccc(CCNC(=O)c2c([S-])n(-c3ccc(C)cc3)c3cccc[n+]23)cc1	4	-19%	0%	32%
COC(=O)c1ccc(NC(=O)c2cc3cc(C)ccc3n2C)cc1	2	nt	0%	nt
Cc1cc(C)n(-c2cc(C(C)(C)C)nc3c(-c4ccc(Cl)cc4)cnn23)n1	-10	-6%	0%	-49%
O=C(CCCn1c(=S)[nH]c2ccccc2c1=O)N1CCCCC1	?	11%	0%	8%
O=C(CCS(=O)(=O)c1nc(-c2cccs2)cc(C(F)(F)F)n1)Nc1cc(Br)ccc1O	-116*	nt	6%	nt
Cc1cccc(NC(=O)CSc2c3c(nc4ccccc24)CCC3)n1	-2	-3%	2%	?
O=Cc1cc(N=Nc2ccccc2Cl)ccc1O	-65*	?	-2%	-17%
CCOc1cccc(CNc2ccc(O)cc2)c1OCc1ccc(Cl)cc1Cl	?	?	1%	4%

Screening results (PubChem BioAssay)
